PubChem BioAssay
Active and inactive are the calls of the source.

What was measured:
[1] = system: PRMT1 (protein arginine N-methyltransferase 1); assay: small molecules binding arginine methyltransferase PRMT1 – biochemical, small-molecule microarray, 635 nm fluorescence, primary screen (AID 1088); details: higher = more signal;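 further: binding of Prmt1 protein to compounds spotted on small-molecule microarray slides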
[2] = growth effects on S. cerevisiae YJM789 – YJM789 clinical isolate, OD600, 24 h, basal, primary screen (AID 1089); details: higher = more signal, called active from +8 up or from −8 down;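 further: growth of clinical yeast isolate S. cerevisiae YJM 789 seeded 1000 cells per well; test concentration not given here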
[3] = S. pombe growth modifiers, basal conditions – strain 972, OD600, 24 h, no modulator, primary screen (AID 1090);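 further: basal condition with compound alone and no growth modifier present; test concentration not given here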; details: S. pombe 972 growth, higher = more signal, called active from +8 up or from −8 down
[4] = budding yeast growth modifiers under rapamycin – strain BY4716, OD600, 96 h, primary screen (AID 1091); further: test concentration not given here; details: S. cerevisiae BY4716 + rapamycin, higher = more signal, called active from +8 up or from −8 down
[5] = molecular target: Torsin-1A-interacting protein 2 (Homo sapiens) (UniProt Q8NFQ8); assay: small molecules binding lysate-expressed LULL1 – cell lysate, human LULL1 lysate, 635/667 nm fluorescence, primary screen (AID 1092); details: small-molecule microarray, hLULL1 lysate binding, 635 nm fluorescence; higher = more signal;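 further: probe is lysate of COS7 cells overexpressing human LULL1; score merges per-feature 667 nm fluorescence with signal-to-noise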
[6] = optical density change of DRC41 E. coli – strain DRC41, OD650, 24 h, E. coli filamentation project, primary screen (AID 1093);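 further: MC1000 strain lacking acrAB efflux and sulA so SOS filamentation is blocked; test concentration not given here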; details: E. coli DRC41 growth, higher = more signal, called active from +8 up or from −8 down
[7] = probe aLefty2 binding to arrayed compounds – biochemical, biotinylated probe, 635/667 nm fluorescence, primary screen (AID 1094); details: small-molecule microarray, higher = more signal;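 further: score merges spot fluorescence near 667 nm with spot signal-to-noise ratio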
[8] = system: Noggin (protein binding on small-molecule microarray); assay: small molecules binding Noggin protein – biochemical, 635/667 nm fluorescence, primary screen (AID 1095); details: 635 nm fluorescence, higher = more signal;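 further: score merges 667 nm feature fluorescence with signal to noise over triplicate slides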
[9] = molecular target: Neurogenic locus notch homolog protein 3 (Homo sapiens) (UniProt Q9UM47); assay: small molecules binding NOTCH3 protein – biochemical, 635/667 nm fluorescence, primary screen (AID 1096); details: small-molecule microarray, 635 nm fluorescence, higher = more signal
[10] = probe aEGFR binding to arrayed compounds – biochemical, biotinylated probe, 635/667 nm fluorescence, primary screen (AID 1097); details: small-molecule microarray, higher = more signal;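 further: probe is a biotinylated anti-EGFR antibody binding compounds printed on slides; score combines fluorescence near 667 nm and signal to noise of each spot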

Neurogenic locus notch homolog protein 3 (Homo sapiens), sequence (Q9UM47 whole entry, looked up): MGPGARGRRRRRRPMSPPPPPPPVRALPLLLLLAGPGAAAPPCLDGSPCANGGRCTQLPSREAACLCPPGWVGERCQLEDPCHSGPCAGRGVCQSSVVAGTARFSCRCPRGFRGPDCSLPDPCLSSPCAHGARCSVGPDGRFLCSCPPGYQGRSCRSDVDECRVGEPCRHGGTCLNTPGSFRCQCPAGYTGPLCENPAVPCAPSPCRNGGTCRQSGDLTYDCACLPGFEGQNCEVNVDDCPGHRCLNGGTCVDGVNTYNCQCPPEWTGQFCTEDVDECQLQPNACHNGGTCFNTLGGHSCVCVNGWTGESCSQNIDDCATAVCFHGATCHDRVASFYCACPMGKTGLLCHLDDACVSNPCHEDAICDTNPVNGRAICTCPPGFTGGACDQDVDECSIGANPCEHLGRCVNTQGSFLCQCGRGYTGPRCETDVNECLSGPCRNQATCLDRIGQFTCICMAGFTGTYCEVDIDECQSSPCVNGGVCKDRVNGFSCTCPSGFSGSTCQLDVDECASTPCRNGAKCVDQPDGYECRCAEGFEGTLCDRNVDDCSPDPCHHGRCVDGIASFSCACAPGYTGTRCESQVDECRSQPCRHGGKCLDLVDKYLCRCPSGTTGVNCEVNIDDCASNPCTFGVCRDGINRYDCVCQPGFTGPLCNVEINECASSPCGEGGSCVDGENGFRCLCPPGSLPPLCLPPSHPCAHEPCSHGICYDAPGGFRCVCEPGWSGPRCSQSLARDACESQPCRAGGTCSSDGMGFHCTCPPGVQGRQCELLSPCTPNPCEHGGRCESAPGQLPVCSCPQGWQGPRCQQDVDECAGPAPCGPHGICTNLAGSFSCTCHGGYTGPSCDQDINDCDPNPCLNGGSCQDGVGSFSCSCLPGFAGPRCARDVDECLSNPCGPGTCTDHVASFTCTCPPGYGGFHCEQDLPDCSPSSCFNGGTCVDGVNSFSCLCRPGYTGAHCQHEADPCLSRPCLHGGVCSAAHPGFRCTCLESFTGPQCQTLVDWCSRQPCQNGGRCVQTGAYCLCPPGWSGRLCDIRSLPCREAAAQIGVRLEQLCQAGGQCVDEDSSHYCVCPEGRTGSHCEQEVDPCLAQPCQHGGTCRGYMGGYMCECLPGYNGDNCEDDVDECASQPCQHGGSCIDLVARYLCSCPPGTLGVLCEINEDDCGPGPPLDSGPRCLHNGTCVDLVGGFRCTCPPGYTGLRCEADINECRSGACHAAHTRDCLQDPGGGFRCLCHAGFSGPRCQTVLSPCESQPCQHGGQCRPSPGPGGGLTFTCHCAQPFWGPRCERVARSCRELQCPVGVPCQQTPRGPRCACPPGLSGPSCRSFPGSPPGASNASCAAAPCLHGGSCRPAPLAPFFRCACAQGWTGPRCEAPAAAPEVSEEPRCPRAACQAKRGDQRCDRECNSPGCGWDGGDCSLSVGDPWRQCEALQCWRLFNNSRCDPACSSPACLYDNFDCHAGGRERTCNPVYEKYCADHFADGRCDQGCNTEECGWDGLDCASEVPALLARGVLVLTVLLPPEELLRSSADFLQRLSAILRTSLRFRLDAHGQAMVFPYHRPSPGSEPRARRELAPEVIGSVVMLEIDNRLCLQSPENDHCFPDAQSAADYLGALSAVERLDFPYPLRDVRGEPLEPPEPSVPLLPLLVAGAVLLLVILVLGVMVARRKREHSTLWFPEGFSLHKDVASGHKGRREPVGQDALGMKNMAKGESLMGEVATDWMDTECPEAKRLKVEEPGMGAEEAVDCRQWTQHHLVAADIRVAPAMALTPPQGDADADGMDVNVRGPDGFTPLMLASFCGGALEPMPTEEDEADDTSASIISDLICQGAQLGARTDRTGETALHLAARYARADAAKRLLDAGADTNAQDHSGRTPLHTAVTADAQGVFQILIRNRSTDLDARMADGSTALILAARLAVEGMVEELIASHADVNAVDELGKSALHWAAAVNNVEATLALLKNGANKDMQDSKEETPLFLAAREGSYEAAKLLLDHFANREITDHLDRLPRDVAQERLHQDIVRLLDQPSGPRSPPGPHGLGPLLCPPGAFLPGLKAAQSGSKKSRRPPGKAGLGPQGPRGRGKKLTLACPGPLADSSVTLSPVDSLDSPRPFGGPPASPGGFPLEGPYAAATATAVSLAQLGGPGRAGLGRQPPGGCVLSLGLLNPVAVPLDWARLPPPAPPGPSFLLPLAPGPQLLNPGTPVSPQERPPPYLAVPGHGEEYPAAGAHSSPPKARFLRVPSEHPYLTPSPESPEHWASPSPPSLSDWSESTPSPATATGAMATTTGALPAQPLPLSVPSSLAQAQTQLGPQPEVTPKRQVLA
Torsin-1A-interacting protein 2 (Homo sapiens), sequence (Q8NFQ8 whole entry, looked up): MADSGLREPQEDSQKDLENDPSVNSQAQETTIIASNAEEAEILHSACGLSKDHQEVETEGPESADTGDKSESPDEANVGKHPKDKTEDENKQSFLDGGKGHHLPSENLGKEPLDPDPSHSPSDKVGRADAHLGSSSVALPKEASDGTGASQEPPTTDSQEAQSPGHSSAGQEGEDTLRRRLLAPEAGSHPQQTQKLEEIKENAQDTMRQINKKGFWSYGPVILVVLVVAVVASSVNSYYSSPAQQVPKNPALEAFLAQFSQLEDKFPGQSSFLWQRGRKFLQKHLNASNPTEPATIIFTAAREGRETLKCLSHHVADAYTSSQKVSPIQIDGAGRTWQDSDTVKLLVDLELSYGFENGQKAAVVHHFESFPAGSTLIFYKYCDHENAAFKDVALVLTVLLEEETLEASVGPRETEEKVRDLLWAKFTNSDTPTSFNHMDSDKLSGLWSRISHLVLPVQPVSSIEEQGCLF

SMILES	composite z-score [1]	z-score [2]	z-score [3]	z-score [4]	composite z-score [5]	z-score [6]	composite z-score [7]	composite z-score [8]	composite z-score [9]	composite z-score [10]
NC(=O)[C@H]1[C@@H]2C(=O)O[C@@H](c3ccccc3)[C@@H](c3ccccc3)N2[C@@H](c2ccc(O)cc2)[C@]12C(=O)Nc1ccccc12	-0.472	0.446 (inactive)	-0.732 (inactive)	0.659 (inactive)	2.99	0.13 (inactive)	-0.139	-1.18	-1.03	-0.356
COCCOC(=O)N1C(=O)[C@@]2(c3cc(C#CCCO)ccc31)[C@H](C(=O)N1CCCCCCC1)[C@H]1C(=O)O[C@H](c3ccccc3)[C@H](c3ccccc3)N1[C@@H]2c1ccccc1OCCO	1.54	0.658 (inactive)	-2.09 (inactive)	1.93 (inactive)	4	-0.452 (inactive)	1.47	1.76	1.07	0.89
C=C(/C(=C/C[C@H](OC(=O)c1ccncc1)c1ccccc1OCCO)c1cnc2ccccc2c1)C(C)C	1.54	-2.36 (inactive)	-0.555 (inactive)	2.22 (inactive)	2.27	-0.0584 (inactive)	-0.0632	1.13	1.02	-0.0828
C=C[C@@H](C)[C@@H](OC(=O)Nc1ccc(SC)cc1)c1ccc(OCCO)cc1	1.19	0.222 (inactive)	-1.58 (inactive)	-0.31 (inactive)	1.92	1.41 (inactive)	-0.106	0.172	0.194	0.0348
O=C(NCCN1CCOCC1)[C@@H]1c2ccccc2C(=O)N(Cc2ccccc2)[C@H]1c1ccc(CO)cc1	-0.845	-0.0009 (inactive)	0.253 (inactive)	-0.412 (inactive)	0.0893	0.311 (inactive)	-0.129	0.278	-0.036	-0.204
COC(=O)[C@@]1(Cc2ccccc2CN=[N+]=[N-])N=C(c2ccc(OCCCO)cc2)O[C@H]1c1ccccc1CN=[N+]=[N-]	0.812	0.84 (inactive)	1.96 (inactive)	35.5 (active)	1.3	0.478 (inactive)	-0.0458	-0.56	-0.498	-0.21
NC(=O)[C@H]1[C@@H]2C(=O)O[C@@H](c3ccccc3)[C@@H](c3ccccc3)N2[C@@H](c2ccc(O)cc2)[C@]12C(=O)Nc1ccc(C#CC3=CCCCC3)cc12	1.45	1.42 (inactive)	0.481 (inactive)	2.1 (inactive)	2.83	-1.32 (inactive)	-0.185	0.186	0.169	-0.186
Cc1ccc(N2C(=O)c3ccccc3[C@](C)(C(=O)NCc3ccccc3)[C@@H]2c2ccc(CO)cc2)nc1	0.596	0.34 (inactive)	-0.72 (inactive)	-0.0557 (inactive)	0.945	0.148 (inactive)	0.0781	0.184	-0.456	0.108
O=C(CS)NCCCCCNC(=O)[C@@H]1C[C@@H]2C(=O)N[C@@H](Cc3ccccc3)C(=O)N2[C@@H]1c1cccc(OCCO)c1	1.56	0.368 (inactive)	-0.653 (inactive)	0.658 (inactive)	3.04	0.142 (inactive)	-0.515	0.203	0.823	-0.0271
C=CCC(OC(C)=O)[C@@H]1[C@@H](N(Cc2ccc(-c3ccccc3)cc2)C(=O)Cc2ccc(F)cc2)c2cc(OCCCO)ccc2N1C(=O)Cc1ccc2ccccc2c1 (stereo not given in full)	-0.848	-0.106 (inactive)	0.412 (inactive)	0.0926 (inactive)	2.46	0.708 (inactive)	0.385	0.115	0.151	-0.0828
CCOC(=O)C1=C[C@@H](c2ccccc2)N(S(=O)(=O)c2ccc(C)cc2)[C@H]1c1ccccc1	0.712	-1.27 (inactive)	0.517 (inactive)	0.958 (inactive)	0.91	0.6 (inactive)	-0.0113	0.0762	0.552	-0.112
NC(=O)N1C(=O)C2C(C1=O)C1C=C(CCCO)C2C(C2CC2)N1Cc1cccc(OC(F)(F)F)c1 (stereo not given)	0.639	-0.897 (inactive)	-0.497 (inactive)	-1.47 (inactive)	2.63	-0.284 (inactive)	-0.249	-0.0319	-0.538	-0.184
Cc1ccc([C@H]2C(C(=O)O)=C[C@@H](C(C)(C)C)N2S(=O)(=O)c2ccc(C)cc2)cc1	1.39	-0.225 (inactive)	0.289 (inactive)	0.118 (inactive)	3.25	-1.01 (inactive)	0.118	0.101	1.04	0.155
C[C@]1(C(=O)NCC(F)(F)F)c2ccccc2C(=O)N(Cc2ccccc2)[C@H]1c1ccc(CO)cc1	-0.604	0.724 (inactive)	0.645 (inactive)	-0.0993 (inactive)	1.57	0.855 (inactive)	-0.0478	-1.45	-1.21	-0.162
O=C1O[C@H](c2ccccc2)[C@H](c2ccccc2)N2[C@H]1[C@@H](C(=O)O)[C@]1(C(=O)Nc3ccc(C#CC4(O)CCCCCC4)cc31)[C@H]2c1ccc(O)cc1	0.871	-0.386 (inactive)	-1.22 (inactive)	-1.76 (inactive)	3.14	2.04 (inactive)	-0.142	-0.292	0.0139	0.192
C=CCC(OC(C)=O)[C@@H]1[C@@H](N(Cc2ccc(-c3cccc(C(F)(F)F)c3)o2)C(=O)c2cccc3ccccc23)c2cc(OCCCO)ccc2N1C(=O)Cc1ccc(OC)cc1 (stereo not given in full)	0.224	0.504 (inactive)	-0.117 (inactive)	-0.296 (inactive)	0.648	0.776 (inactive)	0.0054	0.266	0.263	-0.133
CC(C)(C)OC(=O)CC[C@]1(C(=O)N2CCCCC2)COC(c2ccc(OCCCO)cc2)=N1	1.47	-1.1 (inactive)	-0.878 (inactive)	-1.57 (inactive)	3.57	0.992 (inactive)	0.066	0.318	0.79	-0.0139
C=CCNC(=O)[C@H]1[C@@H]2C(=O)O[C@@H](c3ccccc3)[C@@H](c3ccccc3)N2[C@@H](c2ccc(OCCO)cc2)[C@]12C(=O)N(C(=O)OCCOC)c1ccc(C#Cc3ccc(OC)cc3)cc12	1.41	1.2 (inactive)	0.927 (inactive)	6.91 (inactive)	2.47	2.63 (inactive)	-0.0154	1.04	1.09	-0.0164
COc1ccc(C(O)C2C=CC3C(=O)N(c4ccccc4)C(=O)C3N2Nc2ccccc2)cc1 (stereo not given)	1.53	0.219 (inactive)	-0.24 (inactive)	0.211 (inactive)	3.6	-0.701 (inactive)	0.191	0.505	1.05	-0.0382
COCCOC(=O)N1C(=O)[C@@]2(c3cc(C#CCNC(N)=O)ccc31)[C@H](c1ccc(O)cc1)N1[C@H](c3ccccc3)[C@H](c3ccccc3)OC(=O)[C@H]1[C@@H]2C(=O)N1CCN(c2ncccn2)CC1	1.42	1.74 (inactive)	1.94 (inactive)	4.35 (inactive)	3	-0.561 (inactive)	0.24	0.96	1.15	0.187
COc1cc(NN2C(C(O)c3ccc(I)cc3)C=CC3C(=O)N(c4ccccc4)C(=O)C32)cc(OC)c1OC (stereo not given)	1.56	0.93 (inactive)	-0.229 (inactive)	0.0332 (inactive)	3.56	-0.699 (inactive)	0.25	0.218	1.05	-0.0423
CCCNC(=O)[C@@]1(Sc2ccc(C)cc2)CC(=O)N(C2CCCCC2)[C@@H]1c1ccc(CO)cc1I	1.56	-1.2 (inactive)	0.554 (inactive)	-0.133 (inactive)	2.44	0.19 (inactive)	-0.273	-0.447	0.298	-0.0643
O=C1[C@@]23C=C(Br)[C@H](C[C@@H]2COC3)[C@@]12CO2	-0.186	0.108 (inactive)	-1.34 (inactive)	0.0993 (inactive)	-0.498	-1.39 (inactive)	-0.124	0.648	0.574	-0.184
COCCCNC(=O)[C@@]1(c2ccc([N+](=O)[O-])cc2)CC(=O)N(C(C)C)[C@@H]1c1ccc(CO)cc1	0.197	-0.411 (inactive)	-0.46 (inactive)	-0.363 (inactive)	0.15	0.409 (inactive)	0.701	-0.363	-0.617	-0.071
COCCOC(=O)N1C(=O)[C@@]2(c3cc(C#Cc4ccc(OC)cc4)ccc31)[C@H](C(=O)NC[C@H](O)c1ccccc1)[C@H]1C(=O)O[C@H](c3ccccc3)[C@H](c3ccccc3)N1[C@@H]2c1ccc(OCCO)cc1	1.54	1.62 (inactive)	1.74 (inactive)	7.18 (inactive)	2.87	1.38 (inactive)	-0.0412	1.32	1.04	-0.0532
CCCCC=C[C@@H](NC(=O)c1ccccc1)c1ccccc1	1.04	0.409 (inactive)	0.336 (inactive)	0.889 (inactive)	3.51	-1.37 (inactive)	-0.0261	-0.328	1.09	0.0488
C=C(CCCC)/C(=C/C[C@H](OC(C)=O)c1ccc(OCCO)cc1)c1cc(C(=O)OC)ccc1OC	1.25	0.966 (inactive)	-0.628 (inactive)	-0.59 (inactive)	2.36	0.54 (inactive)	-0.0238	0.917	0.563	-0.115
Cc1c(NC(=O)/C(C#N)=C/c2ccccc2Cl)c(=O)n(-c2ccccc2)n1C	0.315	-1.06 (inactive)	-1.76 (inactive)	-0.4 (inactive)	3.03	0.245 (inactive)	-0.158	0.0603	0.259	0.0092
COC(=O)C1=CC(CCCO)=CC(C)N(Cc2cccc(OC(F)(F)F)c2)C=C1C(=O)OC (stereo not given)	0.897	-0.743 (inactive)	-2.12 (inactive)	0.219 (inactive)	2.65	-1.53 (inactive)	-0.0712	-0.296	0.532	-0.02
